Assay results published in ChEMBL document CHEMBL1157539, “Thousands of chemical starting points for antimalarial lead identification” (Nature, 2010).
Values joined by “and” are separate entries in the source; they are usually repeats but may differ in a detail not shown here. Equal entries are not always repeated.

What was measured:
Assay type in all cases: functional
Plasmodium falciparum [1] = experiment: GSK_TCMDC: Inhibition of Plasmodium falciparum 3D7 in whole red blood cells, using parasite LDH activity as an index of growth. Test compounds present at 2uM
Plasmodium falciparum [2] = experiment: GSK_TCMDC: Inhibition of Plasmodium falciparum Dd2 in whole red blood cells, using parasite LDH activity as an index of growth. Test compounds present at 2uM
HepG2 = experiment: GSK_TCMDC: Percent inhibition of human HepG2 cell line. Test compounds present at 10uM.

| SMILES | Inhibition (Plasmodium falciparum [1]) | Inhibition (Plasmodium falciparum [2]) | Inhibition (HepG2) |
| --- | --- | --- | --- |
| O=C(/C=C/c1cccs1)NCC(NCCCNc1cc(=O)c2ccccc2[nH]1)c1cc(Br)cc(Br)c1 (stereo unspecified) | 100% | 58% | 0% |
| CCN(CC)C(=O)C1CCCN(C(=O)Nc2cc(C(F)(F)F)cc(C(F)(F)F)c2)C1 (stereo unspecified) | 86% | 98% | 0% |
| N#Cc1cccc(C(=O)Nc2cccc(-c3ccc(CN4CCCC4)cc3)c2)c1.O=C(O)C(F)(F)F | 98% | 42% | 11% |
| Oc1ccc2nc(Nc3ccccc3)nc(NCCc3ccccc3)c2c1 | 100% | 100% | 20% |
| CCc1cn(CC(=O)N(CCOc2ccc(-c3ccc(C(F)(F)F)cc3)cc2)CCN(CC)CC)c(SCc2ccc(F)cc2)nc1=O | 95% | 29% | 46% |
| COc1cc(O)c2c(=O)c(OC)c(-c3cccc(Cl)c3OC3O[C@H](CO)[C@@H](O)[C@H](O)[C@H]3O)oc2c1OC (stereo partly specified) | 100% | 6% | 16% |
| Cc1nn(-c2ccccc2)c2sc(C(=O)N(CCCN(C)C)c3nc(-c4ccccc4)cs3)cc12.Cl | 95% | 36% | 99% |
| O=C1COC2(CN1CC1CCN(Cc3ccc(O)c(Cl)c3)C1)c1ccccc1-c1ccccc12.O=CO (stereo unspecified) | 93% | 50% | 6% |
| COc1cc(F)c2ncc(Cl)c([C@@H](O)CN3CCC(NCc4cc5c(cn4)OCCO5)CC3)c2c1.Cl | 100% | 100% | 11% |
| Br.CCc1c(CCNCCCCCCNCCc2ccc([N+](=O)[O-])cc2)ccc(O)c1O | 94% | 23% | 5% |
| OC1CCC(Nc2ccc3ncc(-c4ccc5ccccc5c4)n3n2)CC1 (stereo unspecified) | 95% | 94% | 52% |
| O=C(CCOc1ccccc1)NCC1CCCO1 (stereo unspecified) | 92% | 0% | 0% |
| Oc1ccccc1N1CCN(c2ccc(-c3nc4ccccc4[nH]3)cn2)CC1 | 97% | 50% | 0% |
| Cc1ccc2c(Cl)c(C(=O)N3CC(C)OC(C)C3)sc2c1 (stereo unspecified) | 100% | 98% | 4% |
| Cc1ccc2c(c1[N+](=O)[O-])N=NCC2Oc1ccccc1 (stereo unspecified) | 91% | 19% | 16% |
| Cc1cccc2nc(-c3ccc(-c4ccc(NC(=O)Nc5ccc(Cl)cc5)cc4)s3)[nH]c12 | 100% | 100% | 78% |

| SMILES | Inhibition (Plasmodium falciparum [1]) | Inhibition (Plasmodium falciparum [2]) | Inhibition (HepG2) |
| --- | --- | --- | --- |
| COc1ccc(CNCc2ccc(-c3ccc(CNCCc4ccccc4)cn3)cc2)cn1.O=C(O)C(F)(F)F | 97% | 44% | 16% |
| C=CCC(CC=C)N1C(=O)C(c2ccccc2)(c2ccccc2)N=C1N.O=CO | 98% | 97% | 35% |
| O=C(Nc1cccc(CN2CCCN(Cc3cccc(O)c3)CC2)c1)c1cc2ccccc2s1.O=C(O)C(F)(F)F | 100% | 75% | 15% |
| O=C(c1ccc(Br)o1)N1N=C(c2cccs2)CC1c1ccc(Br)cc1 (stereo unspecified) | 96% | 45% | 5% |
| CCC1(c2ccccc2)N=C(N)N(CCCc2ccccc2)C1=O (stereo unspecified) | 90% | 96% | 17% |
| Cc1ncccc1C(=O)Nc1ccc(-c2cccc(-c3nc4cccc(C)c4[nH]3)c2)cc1 | 95% | 31% | 6% |
| CC1CN(c2ccc(C(=O)NCC3CC3)cc2NC(=O)OCc2ccccc2)CC(C)O1.O=C(O)C(F)(F)F (stereo unspecified) | 91% | 76% | 0% |
| Clc1ccc2c(NN=Cc3cccnc3)ccnc2c1 | 100% | 86% | 0% |
| CC(C)c1nc(N2CCN(C(=S)NCc3ccccc3)CC2)c(C#N)c2c1COC(C)(C)C2 | 99% | 100% | 0% |
| CC(C)CN1CCCN(Cc2cccc(NC(=O)c3cc4ccccc4s3)c2)CC1.O=C(O)C(F)(F)F | 87% | 6% | 5% |
| CCN(CCCN1CCCCC1)c1cc(C)nc(Nc2ccc(C)c(Cl)c2)n1.O=C(O)C(F)(F)F | 100% | 100% | 32% |
| COc1cc2nc(NCCc3ccccc3)nc(NCCCc3ccccc3)c2cc1OC | 100% | 100% | 21% |
| Cc1[nH]c2cc(F)ccc2c(=O)c1Cc1ccc(Cl)cc1.Cc1[nH]c2cccc(F)c2c(=O)c1Cc1ccc(Cl)cc1 | 94% and 93% | 92% and 94% | 7% and 6% |
| CC(=O)c1ccc(NC(=O)CSc2nc(-c3ccccc3Cl)ns2)cc1 | 89% | 72% | 0% |
| Cl.O=C(Nc1ccc(C(=O)OCC2CCCN3CCCCC23)cc1)c1ccc(Cl)c(Cl)c1 (stereo unspecified) | 99% | 37% | 20% |
| O=C(O)C(F)(F)F.c1ccc2c(c1)CN(Cc1ccsc1)CC1(CCN(Cc3c[nH]c4cnccc34)CC1)O2 | 87% | 75% | 38% |
